The results in this text go back to PubChem BioAssay.

As a reminder, the inhibition is the relative decrease from the control value, in per cent.

Values without a mark were called inactive. For some assays here: Entries with a potency or affinity are not part of this list. Activity calls are given as the source filed them. Unless noted, the rule behind the calls is not given here.

Assay [1] in a line: human hepatoma cell viability loss – ATP luminescence, cytotoxicity control for P. falciparum antimalarial project, primary screen (AID 2303;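 active = inhibition above 50%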;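 note: 0% = DMSO wells and 100% = digitonin-killed cells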). Conditions: HepG2 viability, 24-48 h, at 10 µM, active compounds read high.
Assay [2] addresses L-lactate dehydrogenase (Plasmodium falciparum (isolate CDC / Honduras)) (UniProt Q27743). Briefly: PfLDH activity inhibition – cell lysate, 3D7 strain, counter-screen for P. falciparum growth inhibition project (AID 2304).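 Note: 0% = vehicle and 100% = reference inhibitor.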 Conditions: P. falciparum 3D7 crude extract, LDH APAD/NBT absorbance; at 2 µM; active compounds read high.
The nature of assay [3]: inhibition of 3D7 malaria parasite growth – strain 3D7 (AID 2306).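 Note: 0% = DMSO wells and 100% = chloroquine plus artemisinin control wells.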 Conditions: P. falciparum 3D7 erythrocytic growth, LDH absorbance, 72 h; at 2 µM; active compounds read high.
Assay [4] addresses Calcium-dependent protein kinase 1 (Plasmodium falciparum (isolate 3D7)) (UniProt P62344). Nature of the assay: PfCDPK1 kinase inhibitors, biochemical, TCAMS library (AID 1159585; cut-off not given, nearly all actives have IC50 up to about 0.98 µM;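 note: inhibitors leave more ATP so luminescence rises with inhibition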). As to conditions: recombinant PfCDPK1, Kinase-Glo ATP depletion luminescence. A general note: Kinase-Glo measures the ATP left after a reaction by luminescence.
Assay [5] deals with Plasmodium falciparum protein kinase 6 (PK6, PF3D7_1337100) (UniProt Q8IDW1). Nature of the assay: PfPK6 kinase inhibitors, biochemical, TCAMS library (AID 1159586). As to conditions: recombinant PfPK6, Kinase-Glo ATP depletion luminescence.
Sequence of Plasmodium falciparum protein kinase 6 (PK6, PF3D7_1337100) (Q8IDW1 1-305): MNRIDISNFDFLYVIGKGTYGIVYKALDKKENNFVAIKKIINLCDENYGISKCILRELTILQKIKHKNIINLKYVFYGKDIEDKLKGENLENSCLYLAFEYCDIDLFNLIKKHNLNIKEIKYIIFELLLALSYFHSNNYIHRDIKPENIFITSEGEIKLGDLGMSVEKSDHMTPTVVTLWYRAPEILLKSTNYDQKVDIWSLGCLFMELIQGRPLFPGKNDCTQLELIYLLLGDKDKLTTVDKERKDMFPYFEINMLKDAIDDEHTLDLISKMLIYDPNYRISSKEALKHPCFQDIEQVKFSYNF
Assay [6] concerns the target Protein kinase 7 (PK7), Plasmodium falciparum 3D7 (PF3D7_0213400) (UniProt Q7YTF7). Nature of the assay: inhibition of Plasmodium PK7 catalytic activity – biochemical, TCAMS antimalarial set, Kinase-Glo luminescence (AID 1159587). As to conditions: recombinant PfPK7, Kinase-Glo ATP depletion luminescence.
Assay [7] deals with Calcium-dependent protein kinase 4 (Plasmodium falciparum (isolate 3D7)) (UniProt Q8IBS5). Nature of the assay: PfCDPK4 kinase inhibitors, biochemical, TCAMS library (AID 1159588; cut-off not given, nearly all actives have IC50 up to about 0.91 µM). Conditions: recombinant PfCDPK4, Kinase-Glo ATP depletion luminescence.
Sequence of Calcium-dependent protein kinase 4 (Plasmodium falciparum (isolate 3D7)) (Q8IBS5 whole entry, looked up): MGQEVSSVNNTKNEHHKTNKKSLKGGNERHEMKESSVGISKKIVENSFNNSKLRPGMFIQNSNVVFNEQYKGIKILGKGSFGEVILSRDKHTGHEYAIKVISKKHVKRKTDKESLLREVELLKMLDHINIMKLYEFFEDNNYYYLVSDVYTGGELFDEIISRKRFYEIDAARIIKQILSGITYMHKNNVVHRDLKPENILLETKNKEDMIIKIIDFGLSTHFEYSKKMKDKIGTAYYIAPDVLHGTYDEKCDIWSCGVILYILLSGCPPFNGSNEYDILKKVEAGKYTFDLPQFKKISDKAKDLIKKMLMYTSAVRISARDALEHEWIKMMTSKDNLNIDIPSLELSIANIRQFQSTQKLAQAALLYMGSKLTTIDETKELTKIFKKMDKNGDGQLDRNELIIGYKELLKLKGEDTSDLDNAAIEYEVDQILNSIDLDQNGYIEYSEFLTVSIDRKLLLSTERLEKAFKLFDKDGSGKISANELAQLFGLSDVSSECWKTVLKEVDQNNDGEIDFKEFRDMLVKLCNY
A short description of assay [8]: antimalarial activity against Dd2 strain (AID 2302;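 active = growth inhibition above 50% at the single 2 µM test dose, taken to imply half-maximal potency below 2 µM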;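 note: 0% = DMSO untreated growth and 100% = chloroquine plus artemisinin killed control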). Conditions: P. falciparum Dd2 in RBCs, LDH growth readout, 72 h; at 2 µM; active compounds read high.

Sequence of Calcium-dependent protein kinase 1 (Plasmodium falciparum (isolate 3D7)) (P62344 whole entry, looked up): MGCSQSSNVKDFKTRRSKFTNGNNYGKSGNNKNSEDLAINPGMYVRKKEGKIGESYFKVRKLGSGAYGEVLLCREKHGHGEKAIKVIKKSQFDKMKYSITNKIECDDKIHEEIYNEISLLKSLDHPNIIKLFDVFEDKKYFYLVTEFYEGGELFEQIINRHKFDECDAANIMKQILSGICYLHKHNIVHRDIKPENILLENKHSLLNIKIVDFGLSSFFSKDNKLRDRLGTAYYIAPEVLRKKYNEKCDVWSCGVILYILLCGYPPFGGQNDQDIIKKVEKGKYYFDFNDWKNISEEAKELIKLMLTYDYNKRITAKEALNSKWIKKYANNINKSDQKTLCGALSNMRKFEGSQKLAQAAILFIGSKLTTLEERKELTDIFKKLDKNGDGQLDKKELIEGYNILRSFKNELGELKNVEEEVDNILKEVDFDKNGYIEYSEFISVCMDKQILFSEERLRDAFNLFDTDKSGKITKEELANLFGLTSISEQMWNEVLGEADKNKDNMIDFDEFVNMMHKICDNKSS
Sequence of L-lactate dehydrogenase (Plasmodium falciparum (isolate CDC / Honduras)) (Q27743 whole entry, looked up): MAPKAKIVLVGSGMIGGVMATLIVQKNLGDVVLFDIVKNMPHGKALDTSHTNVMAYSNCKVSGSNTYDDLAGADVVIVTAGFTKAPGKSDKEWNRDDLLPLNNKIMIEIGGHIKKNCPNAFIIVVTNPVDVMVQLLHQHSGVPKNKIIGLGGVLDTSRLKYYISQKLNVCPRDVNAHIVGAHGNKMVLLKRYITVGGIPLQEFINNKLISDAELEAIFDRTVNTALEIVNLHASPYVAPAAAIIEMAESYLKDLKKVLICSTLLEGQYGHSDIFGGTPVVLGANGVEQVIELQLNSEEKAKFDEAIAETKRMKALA
Sequence of Protein kinase 7 (PK7), Plasmodium falciparum 3D7 (PF3D7_0213400) (Q7YTF7 1-343): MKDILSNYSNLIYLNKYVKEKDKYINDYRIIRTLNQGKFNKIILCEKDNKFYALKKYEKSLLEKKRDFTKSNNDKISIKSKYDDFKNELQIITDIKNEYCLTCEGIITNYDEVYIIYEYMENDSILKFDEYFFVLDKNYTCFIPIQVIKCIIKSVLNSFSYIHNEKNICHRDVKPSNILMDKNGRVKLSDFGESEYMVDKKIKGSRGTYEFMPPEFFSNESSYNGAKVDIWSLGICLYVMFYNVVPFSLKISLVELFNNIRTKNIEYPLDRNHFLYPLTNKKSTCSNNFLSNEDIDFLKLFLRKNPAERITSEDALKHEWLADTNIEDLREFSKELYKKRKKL

For `Oc1ccc(CCNCCCCCNCCCc2ccc(Cl)cc2)cc1O`, the inhibition in assay [1] is 22%; in assay [2], -3%. In assay [3], the growth inhibition is 91% (active). Moreover, the outcome in assay [4], in assay [5], in assay [6] and in assay [7] was inactive.
For the molecule `Cc1ccc(-n2c(C)cc(C(=O)CN3C(=O)NC(Cc4ccccc4)C3=O)c2C)cc1` (stereo unspecified), the inhibition was -11% in assay [1] and 3% in assay [2]. In addition, the growth inhibition in assay [3] is 82% (active). The result in assay [4], in assay [5], in assay [6] and in assay [7] was inactive.
As to `c1ccc2c(c1)cc(CNCCCN1CCN(CCCNCc3cc4ccccc4c4ccccc34)CC1)c1ccccc12`, the growth inhibition in assay [8] is 98% (active); in assay [3], 101% (active). Besides, in assay [2], the inhibition was 2%. Moreover, the outcome in assay [4], in assay [5], in assay [6] and in assay [7] was inactive.
On to `C[C@H]1CN(Cc2ccc(-c3cccc(CNC(=O)c4cccc(C(=O)c5ccc(Cl)c(Cl)c5)c4)c3)s2)CCN1`, for which the inhibition in assay [1] and in assay [2] was 3% each time. Besides, the growth inhibition in assay [3] is 99% (active). Moreover, the outcome in assay [4], in assay [5], in assay [6] and in assay [7] was inactive.
As for `c1ccc2sc(-c3csc(Nc4ccncc4)n3)nc2c1`, the results for the inhibition in assay [1] and in assay [2] were -4% and -1%, respectively. For the same molecule, the growth inhibition in assay [3] was 86% (active). The outcome in assay [4], in assay [5], in assay [6] and in assay [7] was inactive.
For the molecule `CC(C)c1ccc(Cn2cc(-c3ccncc3)c3cc(OCc4ccccc4)ccc32)cc1`, the results for the growth inhibition in assay [8] and in assay [3] were 88% (active) and 99% (active), respectively. In addition, in assay [2], the inhibition is -1%. The outcome in assay [4], in assay [5], in assay [6] and in assay [7] was inactive.
As for `CN1CCN(c2ccc3nc(-c4ccc5nc(-c6ccc([N+](=O)[O-])c(N)c6)[nH]c5c4)[nH]c3c2)CC1`, the growth inhibition in assay [8] was 101% (active); in assay [3] it was 100% (active). Moreover, the inhibition in assay [2] is -7%. Moreover, the result in assay [4], in assay [5], in assay [6] and in assay [7] was inactive.
Turning to `COc1ccccc1-c1nc2c(ccc3nc(N)nc(N)c32)[nH]1`, the growth inhibition in assay [8] was 93% (active); in assay [3] it was 101% (active). In assay [2], the inhibition was 2%. Besides, the result in assay [4], in assay [5], in assay [6] and in assay [7] was inactive.
Consider `CC(=O)Nc1ccc(OCCCCCOc2ccc(NC(C)=O)cc2Cl)c(Cl)c1`, for which the growth inhibition in assay [8] is 0%; in assay [3], 93% (active). For the same molecule, the inhibition in assay [2] was -7%. Moreover, the result in assay [4], in assay [5], in assay [6] and in assay [7] was inactive.
As to `C[C@@H]1CN(c2ccc3[nH]cc(Sc4ccc(-c5cccs5)cc4)c3c2)C[C@H](C)N1`, the inhibition in assay [1] is 29%; in assay [2], -4%. Besides, the growth inhibition in assay [3] is 89% (active). Further, the outcome in assay [4], in assay [5], in assay [6] and in assay [7] was inactive.
Turning to `C=CCOc1cc(Cc2cnc(N)nc2N)cc(OC)c1OC`, the inhibition in assay [1] was -14%; in assay [2], 2%. The growth inhibition in assay [3] was 81% (active). Moreover, the result in assay [4], in assay [5], in assay [6] and in assay [7] was inactive.
`CC(C)CNC(=O)c1ccc(-c2cccc(CN3CCC(N4CCCC4)CC3)c2)nc1`: the inhibition in assay [1] was 4%; in assay [2], -3%. Besides, the growth inhibition in assay [3] is 81% (active). The result in assay [4], in assay [5], in assay [6] and in assay [7] was inactive.
Consider `CCCCNC(=O)C1CCCN(C(=O)c2ccc(O)c(-c3ccc(Cl)c(Cl)c3)c2)C1` (stereo unspecified), for which the inhibition in assay [1] was 3%; in assay [2], 2%. Moreover, the growth inhibition in assay [3] is 83% (active). Further, the outcome in assay [4], in assay [5], in assay [6] and in assay [7] was inactive.
Regarding `Cc1ccc(-c2cnc3[nH]cc(-c4ccc(C(=O)O)c(C)c4)c3c2)cc1C`, the inhibition in assay [1] is 37%; in assay [2], 0%. For the same molecule, the growth inhibition in assay [3] was 96% (active). The outcome in assay [4], in assay [5], in assay [6] and in assay [7] was inactive.
Take `CCOc1ccc(CNCCCCCCNCc2ccc(OCC)c3ccccc23)c2ccccc12`: the growth inhibition is 75% (active) in assay [8] and 101% (active) in assay [3]. Besides, the inhibition in assay [2] was -4%. The result in assay [4], in assay [5], in assay [6] and in assay [7] was inactive.
As for `Cc1nn(-c2ccccc2)nc1C(=O)N(Cc1ccc(-c2ccc(CNCCc3ccc(S(C)(=O)=O)cc3)cn2)cc1)C1CC1`, the results for the inhibition in assay [1] and in assay [2] were 9% and -2%, respectively. In assay [3], the growth inhibition is 84% (active). Moreover, the result in assay [4], in assay [5], in assay [6] and in assay [7] was inactive.
`CCCN1CCN(CCNc2c3ccccc3nc3ccccc23)CC1`: the inhibition in assay [1] is 13%; in assay [2], 3%. Also, the growth inhibition in assay [3] is 88% (active). The result in assay [4], in assay [5], in assay [6] and in assay [7] was inactive.
As for `CCOc1cc(Cc2cnc(N)nc2N)cc(Br)c1OC`, the growth inhibition in assay [8] is 3%; in assay [3] it was 83% (active). The inhibition in assay [2] was 5%. Also, the outcome in assay [4], in assay [5], in assay [6] and in assay [7] was inactive.
Take `CO/N=C(\C)c1ccc2c(c1)CCN(CCC1CCC(NC(=O)c3cccc(-c4noc(C)n4)c3)CC1)CC2` (stereo unspecified): the inhibition was 42% in assay [1] and -1% in assay [2]. In assay [3], the growth inhibition was 90% (active). Further, the result in assay [4], in assay [5], in assay [6] and in assay [7] was inactive.
As to `NC(=O)c1sc(-n2cnc3ccc(C(=O)NCCN4CCOCC4)cc32)cc1OCc1ccccc1C(F)(F)F`, the inhibition in assay [1] was -15%; in assay [2], 1%. The growth inhibition in assay [3] is 81% (active). For the same molecule, the result in assay [4], in assay [5], in assay [6] and in assay [7] was inactive.
For the molecule `COc1ccc2c(c1)C(C)(CCCN(C)C)C(=O)N2C` (stereo unspecified), the figures for the inhibition in assay [1] and in assay [2] were 8% and -3%, respectively. Moreover, in assay [3], the growth inhibition is 93% (active). For the same molecule, the result in assay [4], in assay [5], in assay [6] and in assay [7] was inactive.
With `CCc1cccc(-c2cc(=N)n(C)c3nc(N)[nH]c(=O)c23)c1`, the growth inhibition in assay [8] was 28%; in assay [3], 85% (active). The inhibition in assay [2] is 3%. Moreover, the outcome in assay [4], in assay [5], in assay [6] and in assay [7] was inactive.
Turning to `CCc1cc(-c2n[nH]c(C(F)(F)F)c2-c2ccccc2)c(O)cc1OC`, the values for the inhibition in assay [1] and in assay [2] were 9% and 1%, respectively. Besides, the growth inhibition in assay [3] was 84% (active). For the same molecule, the result in assay [4], in assay [5], in assay [6] and in assay [7] was inactive.
